# Data taken from PubChem BioAssay (NCATS).
# Results filed as inconclusive are left out. The source made the active and inactive calls. Calls come from the whole dose curve; as a rule, active = well fitted curve in the direction sought with a large enough effect; inconclusive = small, poorly fitted or top-dose-only effect, or another doubt; inactive = no such curve, though single readings can be large; an effect the other way counts as inactive or inconclusive.
# Legend:
# [1] = qHTS of pediatric cancer cell lines to identify multiple opportunities for drug repurposing: Primary screen for NB-EBc1 cells (AID 1347095)
# Procedure, shortened: (§1)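 Cells seeded at 500-1,000 cells/well in growth media, rested 5 hours at 37 degrees C, 5% CO2, then dosed; MIPE compounds at 11-point (from 0.78 nM) and NPC at 8-point (from 0.59 nM) final concentrations. Viability by CellTiter-Glo luminescence after 48 hours.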
# [2] = qHTS of pediatric cancer cell lines to identify multiple opportunities for drug repurposing: Primary screen for U-2 OS cells (AID 1347096); note: nearly all actives have a fitted effect of over 50% in size
# Procedure, shortened: (§2)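 Cells (500-1,000/well) rested 5 h, then received compounds for 48 h; metabolically active cells were measured by CellTiter-Glo luminescence. Final concentrations spanned up to 46 µM (MIPE, 11-point) or 0.59 nM-46 µM (NPC, 8-point) in primary screens, 11-point in follow-ups.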
# [3] = qHTS of pediatric cancer cell lines to identify multiple opportunities for drug repurposing: Primary screen for Saos-2 cells (AID 1347097); note: nearly all actives have a fitted effect of over 40% in size
# Procedure, shortened: as §1
# [4] = qHTS of pediatric cancer cell lines to identify multiple opportunities for drug repurposing: Primary screen for SK-N-SH cells (AID 1347098); note: nearly all actives have a fitted effect of over 65% in size
# Procedure, shortened: as §2
# [5] = qHTS of pediatric cancer cell lines to identify multiple opportunities for drug repurposing: Primary screen for NB1643 cells (AID 1347099); note: nearly all actives have a fitted effect of over 50% in size
# Procedure, shortened: as §1
# [6] = qHTS of pediatric cancer cell lines to identify multiple opportunities for drug repurposing: Primary screen for LAN-5 cells (AID 1347100)
# Procedure, shortened: as §2
# [7] = qHTS of pediatric cancer cell lines to identify multiple opportunities for drug repurposing: Primary screen for BT-12 cells (AID 1347101); note: nearly all actives have a fitted effect of over 25% in size
# Procedure, shortened: as §2
# [8] = qHTS of pediatric cancer cell lines to identify multiple opportunities for drug repurposing: Primary screen for Rh18 cells (AID 1347102); note: nearly all actives have a fitted effect of over 65% in size
# Procedure, shortened: as §2
# [9] = qHTS of pediatric cancer cell lines to identify multiple opportunities for drug repurposing: Primary screen for OHS-50 cells (AID 1347103); note: nearly all actives have a fitted effect of over 40% in size
# Procedure, shortened: as §2
# [10] = qHTS of pediatric cancer cell lines to identify multiple opportunities for drug repurposing: Primary screen for RD cells (AID 1347104); note: nearly all actives have a fitted effect of over 55% in size
# Procedure, shortened: as §1
# Potency is the fitted concentration of half-maximal effect.
Compound,Potency [1],Potency [2],Potency [3],Potency [4],Potency [5],Potency [6],Potency [7],Potency [8],Potency [9],Potency [10]
C=CCn1c(=O)c2cnc(Nc3ccc(N4CCN(C)CC4)cc3)nc2n1-c1cccc(C(C)(C)O)n1,0.209 µM (active),3.72 µM (active),1.05 µM (active),0.681 µM (active),0.187 µM (active),0.469 µM (active),7.69 µM (active),7.43 µM (active),0.306 µM (active),0.418 µM (active)
O=C1CCC[C@@H]2[C@H]3CCC[N+]4([O-])CCC[C@@H](CN12)[C@@H]34 (stereo partly drawn),inactive,inactive,inactive,inactive,inactive,inactive,inactive,inactive,inactive,inactive
CCC[C@H](NC(=O)C(C#N)=Cc1cccc(Br)n1)c1ccccc1,8.33 µM (active),inactive,33.2 µM (active),24.1 µM (active),7.43 µM (active),14.8 µM (active),27.3 µM (active),14.8 µM (active),12.2 µM (active),13.2 µM (active)
CNC(=O)c1ccc(N2C(=S)N(c3cnc(C#N)c(C(F)(F)F)c3)C(=O)C23CCC3)cc1F,7.43 µM (active),14.8 µM (active),inactive,1.21 µM (active),3.32 µM (active),8.33 µM (active),19.3 µM (active),14.8 µM (active),,5.9 µM (active)
C=CC(=O)Nc1cc2c(Nc3ccc(F)c(Cl)c3)ncnc2cc1C#CC(C)(C)N1CCN(C)CC1,2.96 µM (active),7.43 µM (active),4.18 µM (active),3.83 µM (active),0.526 µM (active),2.96 µM (active),21.7 µM (active),4.69 µM (active),3.85 µM (active),5.9 µM (active)
CC(NCc1ccc2c(c1)nc(NC(=O)c1ccc(-c3cn[nH]c3)s1)n2CC(C)(C)O)C(C)(C)C (stereo not drawn),0.418 µM (active),1.18 µM (active),0.743 µM (active),0.961 µM (active),0.372 µM (active),0.132 µM (active),0.968 µM (active),1.66 µM (active),0.485 µM (active),1.05 µM (active)
Cc1ccc(C(=O)Nc2cccc(C(F)(F)F)c2)cc1-c1ccc2nc(NCCN3CCOCC3)ncc2c1,3.72 µM (active),inactive,5.9 µM (active),9.61 µM (active),5.26 µM (active),14.8 µM (active),7.69 µM (active),7.43 µM (active),3.85 µM (active),5.9 µM (active)
CC1COC2(CCN(c3nc(=O)c4cc(C(F)(F)F)cc([N+](=O)[O-])c4s3)CC2)O1 (stereo not drawn),inactive,inactive,inactive,inactive,inactive,inactive,inactive,inactive,inactive,inactive
c1ccc2c(CCNc3ccc(Nc4ccncc4)cc3)c[nH]c2c1,2.35 µM (active),inactive,14.8 µM (active),19.2 µM (active),5.26 µM (active),4.18 µM (active),21.7 µM (active),18.7 µM (active),6.85 µM (active),26.4 µM (active)
C=CC(=O)N1CCC[C@@H](n2nc(-c3ccc(Oc4ccccc4)cc3)c3c(N)ncnc32)C1,10.5 µM (active),inactive,11.8 µM (active),12.1 µM (active),2.35 µM (active),16.6 µM (active),,18.7 µM (active),,33.2 µM (active)
CN1c2cc(O)c(N=NC(N)=O)cc2CC1S(=O)(=O)O (stereo not drawn),inactive,inactive,inactive,inactive,inactive,inactive,inactive,inactive,inactive,inactive
CCCCCCCCCC(=O)N[C@@H](Cc1c[nH]c2ccccc12)C(=O)N[C@H](CC(N)=O)C(=O)N[C@@H](CC(=O)O)C(=O)N[C@@H]1C(=O)NCC(=O)N[C@@H](CCCN)C(=O)N[C@@H](CC(=O)O)C(=O)N[C@H](C)C(=O)N[C@@H](CC(=O)O)C(=O)NCC(=O)N[C@H](CO)C(=O)N[C@@H]([C@@H](C)CC(=O)O)C(=O)N[C@@H](CC(=O)c2ccccc2N)C(=O)O[C@@H]1C,inactive,inactive,inactive,inactive,inactive,inactive,inactive,inactive,inactive,inactive
CCC1=C[C@@H]2CN(C1)Cc1c([nH]c3ccccc13)[C@@](C(=O)OC)(c1cc3c(cc1OC)N(C)[C@@H]1[C@@](O)(C(=O)OC)[C@H](OC(C)=O)[C@]4(CC)C=CCN5CC[C@]31[C@@H]54)C2,0.235 µM (active),inactive,0.0166 µM (active),,0.059 µM (active),0.0093 µM (active),0.0769 µM (active),,0.0432 µM (active),0.0187 µM (active)
CC1=C(CO)C(=O)O[C@@H]([C@@H](C)[C@H]2CC[C@H]3[C@@H]4C[C@H]5O[C@]56[C@@H](O)C=CC(=O)[C@]6(C)[C@@H]4CC[C@]23C)C1,0.469 µM (active),inactive,,3.41 µM (active),0.132 µM (active),0.187 µM (active),0.769 µM (active),2.64 µM (active),4.85 µM (active),0.418 µM (active)
O=C(NCCS(=O)(=O)c1ccc(C(F)(F)F)cn1)c1ccc(Cl)cc1,inactive,inactive,inactive,,inactive,inactive,inactive,inactive,inactive,inactive
Cn1cncc1[C@@](N)(c1ccc(Cl)cc1)c1ccc2c(c1)c(-c1cccc(Cl)c1)cc(=O)n2C,11.8 µM (active),18.7 µM (active),,8.57 µM (active),18.7 µM (active),5.9 µM (active),21.7 µM (active),16.6 µM (active),7.69 µM (active),16.6 µM (active)
Cc1ccc(C(N)=O)cc1Nc1nccc(-c2cn(C(C)C)c3cnccc23)n1,4.18 µM (active),inactive,4.69 µM (active),,inactive,,6.85 µM (active),inactive,9.68 µM (active),16.6 µM (active)
OCc1ccc(-c2ccc(-c3ccc(CO)s3)o2)s1,14.8 µM (active),inactive,,21.5 µM (active),26.4 µM (active),inactive,30.6 µM (active),inactive,,
O=C(O)Cn1nnc(-c2cc(N3CCC(Oc4cc(F)ccc4Br)CC3)no2)n1,inactive,inactive,inactive,,inactive,inactive,inactive,inactive,,
Cc1cn2cc(C(=O)N(C)CCO)cc(N[C@@H]3CCOc4cccc(C)c43)c2n1,inactive,inactive,inactive,,inactive,inactive,inactive,inactive,inactive,inactive
C[C@@H](Oc1cc(-n2cnc3ccc(CN4CCN(C)CC4)cc32)sc1C(N)=O)c1ccccc1C(F)(F)F,0.0469 µM (active),29.6 µM (active),,0.108 µM (active),0.0235 µM (active),0.0332 µM (active),24.3 µM (active),20.9 µM (active),0.0968 µM (active),
O=C(CCCCCCNC(=O)c1cnc(N(c2ccccc2)c2ccccc2)nc1)NO,4.18 µM (active),inactive,,10.8 µM (active),3.72 µM (active),4.69 µM (active),17.2 µM (active),5.9 µM (active),6.85 µM (active),13.2 µM (active)
CCCCc1nc2cc(C=CC(=O)NO)ccc2n1CCN(CC)CC,0.59 µM (active),0.743 µM (active),0.0296 µM (active),3.41 µM (active),,0.0833 µM (active),0.193 µM (active),0.0148 µM (active),0.153 µM (active),2.09 µM (active)
O=C(O)CCCc1c[nH]c2ccccc12,18.7 µM (active),inactive,inactive,inactive,,,,inactive,inactive,inactive
CCN1CCN(Cc2ccc(-c3cc4c(N[C@H](C)c5ccccc5)ncnc4[nH]3)cc2)CC1,0.0469 µM (active),18.7 µM (active),0.209 µM (active),21.5 µM (active),,0.0148 µM (active),0.769 µM (active),5.9 µM (active),0.153 µM (active),0.0074 µM (active)
NC(=O)c1cccc2cn(-c3ccc([C@@H]4CCCNC4)cc3)nc12,6.62 µM (active),inactive,,inactive,20.9 µM (active),11.8 µM (active),inactive,inactive,,
O=C(Nc1nc2cccc(-c3ccc(CN4CCS(=O)(=O)CC4)cc3)n2n1)C1CC1,10.5 µM (active),inactive,18.7 µM (active),,10.5 µM (active),,27.3 µM (active),,,18.7 µM (active)
C1Cc2[nH]nc(-c3nn[nH]n3)c2C1,inactive,inactive,inactive,inactive,,inactive,inactive,inactive,inactive,inactive
Cc1coc2c1C(=O)C(=O)c1c-2ccc2c1CCCC2(C)C,8.33 µM (active),inactive,1.66 µM (active),inactive,,,21.7 µM (active),20.9 µM (active),,
